Laboratory results published in PubChem BioAssay (NCATS).
Records with an inconclusive call do not appear. Active and inactive are the calls of the source. The call rests on the fitted dose curve; in most records, active means well fitted cell-killing curve with a large enough effect; inconclusive means small, poorly fitted or top-dose-only effect; inactive means no such curve, though single readings can be large or run the other way.

Assay: qHTS of pediatric cancer cell lines to identify multiple opportunities for drug repurposing: Confirmatory screen for U-2 OS cells (AID 1347122); further: nearly all actives have a fitted effect of over 65% in size;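 on activity change, negative = cytotoxicity: plate controls were DMSO for no effect and bortezomib for full effect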
Details: U-2 OS osteosarcoma cell viability; series mostly up to 45.9 µM; activity change, negative = cytotoxicity: at the top concentration
Procedure, shortened: (§1)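 Cells (500-1,000/well) in growth media were settled 5 h at 37 degrees C, then given compounds for 48 h. Viability was read as CellTiter-Glo luminescence. Primary runs used MIPE at 11 points (0.78 nM-46 µM) and NPC at 8 points (0.59 nM-46 µM); follow-ups used 11 points.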
Potency means the concentration at half of the fitted maximal effect.

SMILES | Potency | activity change, negative = cytotoxicity
Cc1nn(Cc2ccccc2Cl)c(C)c1CN(C)CC(O)COc1ccc(Cl)cc1 (configuration not stated) | 18.5 µM (active) | –
CC1(C)CC(=O)c2c(C(F)(F)F)nn(-c3ccc(C(N)=O)c(NC4CCC(O)CC4)c3)c2C1 (configuration not stated) | 0.185 µM (active) | –
CC(C)C[C@H](NC(=O)c1cc2ccccc2s1)C(=O)N1CCN(C(=O)[C@H](CO)NS(=O)(=O)c2ccc(Cl)cc2Cl)CC1 | 0.0293 µM (active) | –
CCN(CCO)CCCOc1ccc2c(Nc3cc(CC(=O)Nc4cccc(F)c4)[nH]n3)ncnc2c1 | – | 27.8% (inactive)
CC(=O)N1CCN(c2ccc(OCc3nn(C)c(C)c3-c3cccc4c(CCCOc5cc(C)c(Cl)c(C)c5)c(C(=O)O)n(Cc5cccnc5)c34)cc2)CC1 | – | -14.9% (inactive)
COc1cc2c(cc1Cc1cccc(Cl)c1F)c(=O)c(C(=O)O)cn2[C@H](CO)C(C)C | – | -29.5% (inactive)
O=C1NC(=O)C(c2cnc3ccccn23)=C1c1cn2c3c(cccc13)CN(C(=O)N1CCOCC1)CC2 | – | 8.11% (inactive)
O=C(c1ccc(F)c(F)c1Nc1ccc(I)cc1F)N1CC(O)([C@H]2CCCCN2)C1 | 2.61 µM (active) | –
CCC(=O)N1CCN(c2ccc(-n3c(=O)ccc4cnc5ccc(-c6cnc7ccccc7c6)cc5c43)cc2C(F)(F)F)CC1 | – | 5.64% (inactive)
COc1cc2c(cc1OC)[C@@H]1Cc3ccc(OC)c(OC)c3CN1CC2 | – | 14.1% (inactive)
Nc1ncnc2c1ncn2[C@@H]1O[C@H](CO)[C@@H](O)[C@@H]1O | 10.4 µM (active) | –
CC1=C[C@@H]2[C@@H]([C@@H](O)C[C@@]3(C)[C@H]2C[C@@H](C)[C@]3(O)C(=O)CO)[C@@]2(C)Cc3cnn(-c4ccccc4)c3C=C12 | – | 14.8% (inactive)
CCC[C@H](Nc1nc(-c2ccc(NC(=O)NCC)c(OC)c2)ncc1C)c1cccnc1 | 0.233 µM (active) | –

Assay: qHTS of pediatric cancer cell lines to identify multiple opportunities for drug repurposing: Confirmatory screen for Rh41 cells (AID 1347123);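 further: 48 h compound exposure; nearly all actives have a fitted effect of over 60% in size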;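 on activity change, negative = cytotoxic: plate controls were DMSO for no effect and bortezomib for full effect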
Details: Rh41 rhabdomyosarcoma cells, viability/cytotoxicity qHTS; series mostly up to 45.9 µM; activity change, negative = cytotoxic: at the top concentration
Procedure, shortened: as §1

SMILES | Potency | activity change, negative = cytotoxic
CC1(C)CC(=O)c2c(C(F)(F)F)nn(-c3ccc(C(N)=O)c(NC4CCC(O)CC4)c3)c2C1 (configuration not stated) | 0.369 µM (active) | –
CC(C)(C)c1[nH]cnc1C=c1[nH]c(=O)c(=Cc2ccccc2)[nH]c1=O | 0.0227 µM (active) | –
Cc1cc(CS(=O)(=O)c2ccccc2)cc(OCc2ccc(CN3CCC[C@H]3CO)cc2)c1 | 16.5 µM (active) | –
CC(C)C[C@H](NC(=O)c1cc2ccccc2s1)C(=O)N1CCN(C(=O)[C@H](CO)NS(=O)(=O)c2ccc(Cl)cc2Cl)CC1 | 18.5 µM (active) | –
Nc1[nH]nc2nnc(-c3c(-c4ccccc4)nn4ccccc34)cc12 | – | -14.6% (inactive)
CN(C(Cc1ccc(OS(=O)(=O)c2cccc3cnccc23)cc1)C(=O)N1CCN(c2ccccc2)CC1)S(=O)(=O)c1cccc2cnccc12 (configuration not stated) | 5.22 µM (active) | –
Cc1ccc2c(c1)C(=O)[C@]1(O)CCN(c3ccccc3)C1=N2 | 11.7 µM (active) | –
COc1cc2c(cc1Cc1cccc(Cl)c1F)c(=O)c(C(=O)O)cn2[C@H](CO)C(C)C | 16.5 µM (active) | –
O=C1NC(=O)C(c2cnc3ccccn23)=C1c1cn2c3c(cccc13)CN(C(=O)N1CCOCC1)CC2 | 0.0185 µM (active) | –
O=C(c1ccc(F)c(F)c1Nc1ccc(I)cc1F)N1CC(O)([C@H]2CCCCN2)C1 | 14.7 µM (active) | –
Nc1ncnc2c1ncn2[C@@H]1O[C@H](CO)[C@@H](O)[C@@H]1O | 14.7 µM (active) | –
CCOC(=O)[C@H](CCc1ccccc1)N[C@@H](C)C(=O)N1CCCC1C(=O)O (some centres not stated) | 9.27 µM (active) | –
CC1=C[C@@H]2[C@@H]([C@@H](O)C[C@@]3(C)[C@H]2C[C@@H](C)[C@]3(O)C(=O)CO)[C@@]2(C)Cc3cnn(-c4ccccc4)c3C=C12 | 23.3 µM (active) | –
COC(=O)Nc1ccc(-c2nc(N3CCOCC3)c3cnn(C4CCN(C(=O)OC)CC4)c3n2)cc1 | 2.61 µM (active) | –
